Compound activity (PubChem BioAssay)
Sampled rows, rich in hits. Any-hit rate of the full collection: about 6.8%.
NS3h inh CB – hepatitis C NS3 helicase inhibition, primary screen | NS3h Cy5-dT15 DNA binding, fluorescence polarization | inhibition, % at 100 µM | 16,000 tested, 1.6% active | AID 687043;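 active = inhibition above the average over every tested compound plus 3 SD, cut at about 40% in these data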
Cy5 interf NS3h – enhances or quenches Cy5 fluorescence in NS3h assay. Cy5-dT15 DNA with NS3h, fluorescence interference; actives lie on both sides; signal over control mean, under 1 quenches. AID 720488. 16,000 tested, 6% active. fluorescence interference ratio at 100 µM;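 active = compound fluorescence over control fluorescence at most 0.8, a quencher, or at least a set upper limit, an enhancer; inactive = ratio between 0.8 and the set upper limit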
Numbers without * were called inactive.

Screening Cc1cc(/C=C2\C(=O)NC(=S)N(c3ccc(Br)cc3)C2=O)c(C)n1-c1cccnc1 returned NS3h inh CB 2.5 and Cy5 interf NS3h 1.12.
Cc1csc(NC(=O)c2c(O)c3ccccc3[nH]c2=O)n1 was read as NS3h inh CB -0.3 and Cy5 interf NS3h 1.2*.
Screening Cc1ccc(C(=O)Nc2ccc(S(=O)(=O)N3CCCC3)cc2)cc1 returned NS3h inh CB 10.0 and Cy5 interf NS3h 1.11.
CCC(=O)Nc1ccc2nn(-c3ccc(C)c(Cl)c3)nc2c1 was read as NS3h inh CB 25.8 and Cy5 interf NS3h 1.06.
Screening COc1ccccc1C(=O)Nc1cc(C)cc(C)c1 returned NS3h inh CB 15.0 and Cy5 interf NS3h 0.677*.
Screening CCN1/C(=C2/OC(=S)N(C)C2=O)C=Cc2cc(C)ccc21 returned NS3h inh CB 9.1 and Cy5 interf NS3h 0.903.
For COC(=NS(=O)(=O)c1ccc(Cl)cc1)c1ccccc1 the results were NS3h inh CB 4.1 and Cy5 interf NS3h 1.03.
Screening CCCCOc1ccc(C(=O)O/N=C(\c2ccncc2)c2ccc([N+](=O)[O-])cc2)cc1 returned NS3h inh CB 10.5 and Cy5 interf NS3h 0.747*.
Screening COC(=O)c1cccc(N2C(=O)c3ccc(Oc4ccc(NC(C)=O)cc4)cc3C2=O)c1 returned NS3h inh CB -25.3 and Cy5 interf NS3h 1.27*.
`COc1ccc(NC(=O)COc2cc(C)c(Cl)c(C)c2)cc1OC` gave NS3h inh CB 0.4 and Cy5 interf NS3h 1.01.
Screening O=C(O)c1ccc2c(c1)C(=O)N(c1ccc(-c3nc4cc(N5C(=O)c6ccc(C(=O)O)cc6C5=O)ccc4[nH]3)cc1)C2=O returned NS3h inh CB 10.5 and Cy5 interf NS3h 0.651*.
For O=C(CCCC(=O)OCC(F)(F)C(F)F)Nc1ccc(NC(=O)CCCC(=O)OCC(F)(F)C(F)F)cc1 the results were NS3h inh CB 3.1 and Cy5 interf NS3h 0.624*.
Screening CC(O)c1ccc(NC(=O)c2cnn3c2NC(c2ccc(F)cc2)CC3C(F)(F)F)cc1 (centres undefined) returned NS3h inh CB 23.5 and Cy5 interf NS3h 0.482*.
Cc1ccc(-c2ccc(/C=C3/SC(=S)NC3=O)o2)cc1Cl was read as NS3h inh CB 6.1 and Cy5 interf NS3h 0.768*.
Screening CCc1ccccc1NC(=O)CN(c1cc(OC)ccc1OC)S(C)(=O)=O returned NS3h inh CB -5.0 and Cy5 interf NS3h 0.997.
CC(=O)Nc1ccc(NC(=O)c2ccccc2OC(F)F)cc1 was read as NS3h inh CB 5.9 and Cy5 interf NS3h 0.766*.
`COc1ccc(C2CC(C(F)(F)F)n3nc(C(=O)NCc4cccs4)cc3N2)cc1OC` (centres undefined) gave NS3h inh CB -3.4 and Cy5 interf NS3h 0.91.
Screening O=C1/C(=C/c2ccc(Br)o2)SC(=S)N1c1cccc(C(F)(F)F)c1 returned NS3h inh CB 2.7 and Cy5 interf NS3h 0.858.
`CCOC(=O)c1ccc(-c2ccc(C(=O)Nc3ccc(-c4nc5ccccc5s4)c(O)c3)o2)cc1` gave NS3h inh CB -5.3 and Cy5 interf NS3h 0.993.
COc1cccc(/C=C2/C(=O)NC(=O)N(c3cc(C)cc(C)c3)C2=O)c1O was read as NS3h inh CB 15.5 and Cy5 interf NS3h 1.07.
Cc1ccc(S(=O)(=O)Nc2ccc(S(=O)(=O)NC(=O)C3CCCCC3)cc2)cc1 was read as NS3h inh CB 11.5 and Cy5 interf NS3h 0.724*.
`O=C(NCCCO)C(=O)Nc1ccc(F)cc1` gave NS3h inh CB 2.9 and Cy5 interf NS3h 1.15.
For CNC(=O)c1ccc(CN2CCc3ccccc3C2)cc1 the results were NS3h inh CB 7.9 and Cy5 interf NS3h 0.995.
For COc1ccccc1N1CCN(/N=C\c2cccc(C)c2)CC1 the results were NS3h inh CB 23.9 and Cy5 interf NS3h 0.877.
For O=C(Nc1ccccc1C(=O)N1CCOCC1)c1ccc([N+](=O)[O-])cc1 the results were NS3h inh CB 0.3 and Cy5 interf NS3h 0.963.
`Cc1ccc(C)n1-c1cccc2cccnc12` gave NS3h inh CB -87.4 and Cy5 interf NS3h 0.0702*.
CCC(=O)Nc1cc(OC)ccc1OC was read as NS3h inh CB 4.2 and Cy5 interf NS3h 0.879.
`CCOc1ccc2nc(SCC(=O)c3ccc(C)cc3C)sc2c1` gave NS3h inh CB 4.0 and Cy5 interf NS3h 0.761*.
For CC1(C)C(c2ccccc2)=NC(c2ccccc2O)N1O (centres undefined) the results were NS3h inh CB -4.1 and Cy5 interf NS3h 1.07.
For O=c1cc(-c2ccccc2)nc2cc(-c3cccs3)[nH]n12 the results were NS3h inh CB 57.1* and Cy5 interf NS3h 1.16.
For O=C(Nc1ccc(F)c([N+](=O)[O-])c1)c1ccc(OCc2ccccc2)cc1 the results were NS3h inh CB 6.5 and Cy5 interf NS3h 0.948.
`Cc1ccc(NC(=O)CN(c2cc(Cl)cc(Cl)c2)S(C)(=O)=O)cc1` gave NS3h inh CB 7.1 and Cy5 interf NS3h 0.989.
NC(=O)C(=O)NCc1ccc(Cl)cc1 was read as NS3h inh CB 3.1 and Cy5 interf NS3h 0.655*.
COc1ccc(C2NC(c3ccc(OC)cc3)C3CCCC2C3=O)cc1 (centres undefined) was read as NS3h inh CB 5.8 and Cy5 interf NS3h 1.02.
For O=C1C2C3C=CC(C3)C2C(=O)N1c1cccc(-c2nc3ccccc3c(=O)o2)c1 (centres undefined) the results were NS3h inh CB 15.0 and Cy5 interf NS3h 0.761*.
Screening O=C1NC(=S)N(c2ccccc2F)C(=O)/C1=C/c1ccc(OCc2cccc(C(=O)O)c2)cc1 returned NS3h inh CB 49.7* and Cy5 interf NS3h 1.01.
Cc1cc(OCC(=O)Nc2cc([N+](=O)[O-])ccc2Cl)cc(C)c1Cl was read as NS3h inh CB 7.7 and Cy5 interf NS3h 0.542*.
`Cc1c(Cl)c([N+](=O)[O-])nn1CC(=O)Nc1cc(C(F)(F)F)ccc1Cl` gave NS3h inh CB 1.2 and Cy5 interf NS3h 0.617*.
Screening CCOc1ccc2nc(SCC(=O)NC(C)c3ccccc3)sc2c1 (centres undefined) returned NS3h inh CB 6.5 and Cy5 interf NS3h 1.02.
Screening Clc1ccccc1Cc1noc(-c2ccccc2Cl)n1 returned NS3h inh CB 2.2 and Cy5 interf NS3h 0.918.
C=CCN1C(=O)/C(=C\c2ccc(C=O)cc2)SC1=S was read as NS3h inh CB 9.7 and Cy5 interf NS3h 1.07.
CC(C)c1ccc(C2C(=C(O)c3ccccc3)C(=O)C(=O)N2CCN(C)C)cc1 (centres undefined) was read as NS3h inh CB -2.8 and Cy5 interf NS3h 0.973.
COC(=O)C1=C(C(=O)OC)SC(=C2C(=S)C(C)(C)N(C(=O)c3cccc([N+](=O)[O-])c3)c3ccc(OC)cc32)S1 was read as NS3h inh CB 16.1 and Cy5 interf NS3h 0.525*.
For CCCOc1ccc(C2C3=C(CC(C)(C)CC3=O)OC3=C2C(=O)CC(C)(C)C3)cc1OCC the results were NS3h inh CB 8.8 and Cy5 interf NS3h 0.784*.
`CN(C)C(=O)c1ccc(Br)cc1` gave NS3h inh CB 0.4 and Cy5 interf NS3h 1.03.
Cn1c(-c2ccco2)nc2c3ccccc3c3ccccc3c21 was read as NS3h inh CB 9.1 and Cy5 interf NS3h 0.957.
Screening C=CCN(CC=C)C(=O)COc1ccccc1 returned NS3h inh CB -2.3 and Cy5 interf NS3h 0.996.
Screening CCC(C(=O)NC(c1ccccc1)c1ccccc1)c1ccccc1 (centres undefined) returned NS3h inh CB 4.4 and Cy5 interf NS3h 1.08.
`O=C(O)c1cccc(Nc2nc(-c3ccc(Br)cc3)cs2)c1` gave NS3h inh CB -8.6 and Cy5 interf NS3h 0.91.
Screening COC(=O)c1cc(NS(=O)(=O)c2c(C)cc(C)cc2C)cc(C(=O)OC)c1 returned NS3h inh CB 11.7 and Cy5 interf NS3h 1.05.
`COc1cccc(NC(=O)COc2cc(C)c(Cl)c(C)c2)c1` gave NS3h inh CB 10.5 and Cy5 interf NS3h 0.877.
